Results taken from PubChem BioAssay (NCATS).
“And” between values parts separate entries of the source, which are not always exact repeats. Equal entries are not always repeated. Records with an inconclusive call do not appear. Entries that show only a call come without a potency. The source made the active and inactive calls. Calls follow the shape of the dose curve; as a rule, active = well fitted cell-killing curve with a large enough effect; inconclusive = small, poorly fitted or top-dose-only effect, or effect the other way; inactive = no such curve, though single readings can be large or run the other way.

Experiment: Viability qHTS for spleen associated tyrosine kinase inhibitor (SYKi) naive MV4-11 cells (AID 1963823); also: nearly all actives have a fitted effect of over 40% in size
Settings: MV4-11 AML viability, CellTiter-Glo luminescence, 72 h; series mostly up to 45 µM
From the text: Department of Medicine, Hematology/Oncology
University Hospital Frankfurt, Germany.
Trials have shown promising clinical activity of the selective SYK inhibitor entospletinib in patients with high expressing HOXA9/MEIS1 acute leukemias. As the development of resistance mechanisms is a common problem in the use of targeted drugs, we performed a chemical library screen to identify drug sensitivities in SYK inhibitor resistant AML cells. […] Glucocorticoids are potent immunosuppressants which work in part by inhibiting the transcription of cytokine genes.
Described herein is a viability screen to look for activity in the SYK inhibitor naive cell line against four NCATS compound libraries (MIPE 5.0, NPC, NPACT, and Kinase) totaling 11372 compounds. Active hits were reacquired for confirmation and further secondary assay testing.
SEQUENCE No. (e.g., 1, 2, 3, etc.); […] (e.g., Cells, Incubation, Reagent, etc.); VALUE; DESCRIPTION.
1; Media; 2uL; white, solid-bottom Corning assay plate.
2; Compounds; 23nL; Echo acoustic dispenser.
3; Cell; 5uL; 500 cells per well.
4: Incubation; 72hr; 37 C, 5% CO2, 95% humidity.
5; Reagent; 3uL; CellTiter-Glo reagent (Promega).
6; Incubation; 10min; room temperature.
7; Detection; Luminescence; ViewLux plate reader (PerkinElmer).
NOTES (numbers refer to Sequence numbers above
1. Quantitative high-throughput screening (qHTS) of small molecule compounds was conducted on naive SYKi MV4-11 cell line.
2. Twenty-three nanoliter of small molecule compounds were added to each assay plates using the Echo acoustic dispenser (Beckman Coulter).
3. Cells were seeded into the assay plates at a final density of 500 cells in 5uL of media per well using the Multi-drop Combi dispenser.
4. Plates were covered with stainless steel gasketed lids and incubated for 72 hours at standard cell culture conditions.
5. Viability was assessed by adding 3uL of CellTiter-Glo detection reagent (Promega).
6. Plates were covered with gasket lids and incubated for 10 minutes at room temperature.
7. Luminescence was measured on a ViewLux plate reader (PerkinElmer).
Potency is read from the fitted curve at half-maximal effect.

Row | SMILES | Potency | viability (% of control)
1 | Cc1noc(-c2ccc(-c3ccc(C4(C(=O)O)CC4)cc3)cc2)c1NC(=O)O[C@H](C)c1ccccc1 | 16.6 µM (active) | –
2 | Cc1ccccc1-c1cc(N2CCN(C)CC2)ncc1N(C)C(=O)C(C)(C)c1cc(C(F)(F)F)cc(C(F)(F)F)c1 | inactive | –
3 | COc1ccc(NC(=O)c2ccc(-c3ccc(-c4nnc(C)o4)cc3C)cc2)cc1N1CCN(C)CC1 | 23.1 µM (active) | –
4 | O=C1OC(/C=C/c2ccccc2)=NC/1=C\c1cccnc1 | inactive | –
5 | COc1cc(C(=S)N2CCOCC2)cc(OC)c1OC | inactive | –
6 | COc1ccccc1C(=O)Nc1cc2c(cc1N1CCCCC1)n(C)c(=O)n2C | 14.8 µM (active) | –
7 | O=C1O[C@H]([C@@H](O)CO)C(O)=C1O | inactive | –
8 | CC(C)NCC(O)COc1ccc(CCOCC2CC2)cc1 (stereo not given) | inactive | –
9 | O=C(O)c1ccnc2cc(C(OCC3CCC(F)(F)CC3)c3ccccc3Cl)[nH]c12 (stereo not given) | inactive | –
10 | CC#C[C@]1(O)CC[C@H]2[C@@H]3CCC4=CC(=O)CCC4=C3[C@@H](c3ccc(N(C)C)cc3)C[C@@]21C | 18.6 µM (active) | –
11 | C=CCCCCCCCCC(=O)O | inactive | –
12 | COC(=O)C(C)C1CCC2(C)C(=O)C=CC(C)(O)C2C1O (stereo not given) | inactive | –
13 | Cc1cc(=O)oc2cc(O)ccc12 | inactive | –
14 | CC(=O)CC(c1ccc([N+](=O)[O-])cc1)c1c(O)c2ccccc2oc1=O (stereo not given) | inactive | –
15 | COc1ccc(S(=O)(=O)Nc2cc(-c3csc(C#N)c3)ccc2C)cc1 | 0.0833 µM (active) | –
16 | Cc1[nH]c(/C=C2\C(=O)Nc3ccc(S(=O)(=O)N(C)c4cccc(Cl)c4)cc32)c(C)c1C(=O)N1CCN(C)CC1 | 1.3 µM (active) and 1.32 µM (active) | –
17 | O=C(/C=C/c1ccc(O)cc1)OC[C@H]1O[C@H](O[C@@]2(CO)O[C@@H](CO)[C@H](O)[C@H]2O)[C@H](O)[C@@H](O)[C@@H]1O | inactive | –
18 | C[C@@H]1CC[C@]2(C(=O)O[C@@H]3O[C@H](CO)[C@@H](O)[C@H](O)[C@H]3O)CC[C@]3(C)C(=CCC4[C@@]5(C)C[C@@H](O)[C@H](O)[C@](C)(C(=O)O)C5CC[C@]43C)[C@@H]2[C@]1(C)O (stereo not given in full) | inactive | –
19 | CC[C@H]1OC(=O)[C@H](C)[C@@H](O[C@H]2C[C@@](C)(OC)[C@@H](O)[C@H](C)O2)[C@H](C)[C@@H](O[C@@H]2O[C@H](C)C[C@H](N(C)C)[C@H]2O)[C@](C)(O)C[C@@H](C)C(=O)[C@H](C)[C@@H](O)[C@]1(C)O | inactive | –
20 | CC[C@H](C)[C@@H]1NC(=O)[C@H](Cc2ccc(OC)cc2)NC(=O)CCCSC[C@@H](C(=O)N2CCC[C@H]2C(=O)N[C@@H](CC(C)C)C(=O)NCC(N)=O)NC(=O)[C@H](CC(N)=O)NC(=O)[C@H](CCC(N)=O)NC1=O | inactive | –

Row | SMILES | Potency | viability (% of control)
21 | CN(Cc1cnc2nc(N)nc(N)c2n1)c1ccc(C(=O)N[C@@H](CCC(=O)O)C(=O)O)cc1 | 10.6 nM (active) and 37.2 nM (active) | –
22 | C=CC1C(O[C@@H]2O[C@H](CO)[C@@H](O)[C@H](O)[C@H]2O)OC=C(C(=O)OC)C1CC(=O)O (stereo not given in full) | inactive | –
23 | CC(=O)/C=C/[C@H]1[C@](C)(O)[C@@H](O)[C@H](O)C2C(C)(C)CCC[C@@]21C (stereo not given in full) | inactive | –
24 | C=C(C(=O)O)[C@H]1C[C@]2(C)C(=O)CC[C@]23O[C@H]1C[C@@H]3C | inactive | –
25 | CCc1nn(CCO)c(CC)c1Oc1cc(C#N)cc(C#N)c1 | inactive | –
26 | C/C=C/c1ccc(OC)cc1 | inactive | –
27 | Cn1ncc(NC(=O)c2nc(-c3c(F)cccc3F)sc2N)c1N1CC[C@@H](N)[C@H](F)CC1 | 0.235 µM (active) | –
28 | C=C1[C@@H](C)[C@H]2[C@H](Cc3c[nH]c4ccccc34)NC(=O)[C@]23C(=O)/C=C/C(=O)[C@H](O)/C(C)=C\[C@@H](C)C/C=C/[C@H]3[C@@H]1O | 2 µM (active) | –
29 | Cc1[nH]nc2ccc(-c3cncc(OC[C@@H](N)Cc4ccccc4)c3)cc12 | 82 nM (active) and 132 nM (active) | –
30 | CC1(C)CC[C@]2(C(=O)O)[C@H](O)C[C@]3(C)C(=CCC4[C@@]5(C)CC[C@H](O[C@@H]6O[C@H](CO[C@@H]7OC[C@H](O)[C@H](O)[C@H]7O[C@@H]7OC[C@H](O)[C@H](O)[C@H]7O)[C@@H](O)[C@H](O)[C@H]6O)C(C)(C)C5CC[C@]43C)[C@@H]2C1 (stereo not given in full) | – | 57.5% [at 9.25 µM] (inactive)
31 | CC1(C)S[C@H]2[C@H](NC(=O)[C@@H](N)c3ccc(O)cc3)C(=O)N2[C@H]1C(=O)O | inactive | –
32 | CC(C)C1=CC2C(CC[C@]2(C)O)[C@](C)(O)CC1 (stereo not given in full) | inactive | –
33 | O=c1ccc2ccccc2o1 | inactive | –
34 | CCS(=O)(=O)c1ccc(OC)c(C(=O)OC)c1 | inactive | –
35 | CCCCNc1ncc(C(=O)NCc2ccc(-n3ccnc3)cc2)c(NC2CCC(O)CC2)n1 (stereo not given) | 0.092 µM (active) | –
36 | COc1ccc(C(O)C(C)OC2OC(CO)C(O)C(O)C2O)cc1 (stereo not given) | inactive | –
37 | O=C(Nc1cccnn1)N1CCC(=Cc2cccc(Oc3ccc(C(F)(F)F)cn3)c2)CC1 | 7.42 µM (active) | –
38 | CCCC1(CCC)CCC2(CCN(CCCN(CC)CC)C2)CC1 | 2.35 µM (active) | –
39 | O=C(/C=C/c1ccc(O)cc1)O[C@H]1[C@H](OC2CCCCC2O)O[C@H](CO)[C@@H](O)[C@@H]1O (stereo not given in full) | inactive | –
40 | C[C@H](NC(c1cccc2[nH]c(=O)c(=O)[nH]c12)P(=O)(O)O)c1ccc(Br)cc1 (stereo not given in full) | inactive | –
